SW480 rereplic: induces DNA re-replication in SW480 colon adenocarcinoma cells | SW480 DNA re-replication, Hoechst DNA content imaging, 48 h | Potency, µM (highest dose often 46.1 µM), actives largely listed as activators | actives 1.8% (n = 340,000) | AID 624297; further: nearly all actives have a fitted effect of over 55% in size
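Readout is total intensity of Hoechst-stained nuclei, excited at 405 nm and collected at 500-530 nm. Compound treatment lasted 48 hr at 37 C in 5% CO2 before staining.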
KB-3-1 cytotox: kills parental KB-3-1 adenocarcinoma cells | KB-3-1 viability, CellTiter-Glo ATP luminescence, 72 h | Potency, µM (doses to about 46.1 µM), usual class: cytotoxic | actives 1.4% (n = 400,000) | AID 1347075; further: nearly all actives have a fitted effect of over 60% in size
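Screening of KB-3-1 cells (DMEM, 10% FBS, phenol-red free) ran from lowest to highest compound concentration; after 72 h at 37 °C viability was read luminescently and curves fitted.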
HT1080-NT tox: kills 2HG-producing HT-1080-NT fibrosarcoma cells; HT-1080-NT fibrosarcoma viability, CellTiter-Glo ATP luminescence, 48 h; Potency, µM (highest dose often 46.1 µM), most hits filed as cytotoxic; actives 1.6% (n = 360,000); AID 686970;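 further: NT is the 2HG producing partner of a matched IDH1 knockdown line; nearly all actives have a fitted effect of over 55% in size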
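Compounds were tested in concentration-response format on HT-1080-NT cells for 48 hours at 37 degrees C. Cell viability came from CellTiter-Glo luminescence; curves were classified by r2, response magnitude and activity.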
KB-V1 cytotox: KB-V1 MDR subline cytotoxicity. KB-V1 MDR cells viability, CellTiter-Glo, 72 h. Potency, µM (doses to about 46.1 µM), most hits filed as cytotoxic. actives 3.4% (n = 400,000); further: nearly all actives have a fitted effect of over 60% in size
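Cytotoxicity toward P-gp-expressing KB-V1 cells was determined as loss of CellTiter-Glo luminescence after 72 h at 37 degrees C. Compounds were tested in quantitative HTS format across a concentration range, with curves fitted to normalized data.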
MCF10A rerep: DNA re-replication induction in MCF 10a cells; MCF 10A DNA re-replication, Hoechst nuclear intensity, 48 h; Potency, µM (highest dose often 46.1 µM), usual class: activators; actives 2.9% (n = 350,000); AID 624296; further: nearly all actives have a fitted effect of over 50% in size
HT1080 IDH1KD tx: toxicity to HT-1080 IDH1 knockdown cells (counter line); AID 686971; Potency, µM (doses to about 46.1 µM), actives largely listed as cytotoxic; actives 2% (n = 360,000); HT-1080 IDH1 knockdown viability, ATP luminescence, 48 h
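IDH1KD HT-1080 cells, 750/well, RPMI + 5% FBS; compound pinned after 2 h settling; 48 h, 37 °C; CellTiter-Glo luminescence; % activity normalised to DMSO and no-cell wells; curves fitted, classed by r2 and efficacy.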
Hits are given with their value; – = inactive; ? = inconclusive; · = no result given; ! = a repeat was not active; [ ] = another dose, or the depositor's remark. Sampled rows, rich in hits. Any-hit rate of the full collection: about 8%. The call rests on the fitted dose curve; in most records, active means well fitted curve in the direction sought with a large enough effect; inconclusive means small, poorly fitted or top-dose-only effect, or another doubt; inactive means no such curve, though single readings can be large; an effect the other way counts as inactive or inconclusive.

SMILES	SW480 rereplic	KB-3-1 cytotox	HT1080-NT tox	KB-V1 cytotox	MCF10A rerep	HT1080 IDH1KD tx
Cc1occc1C(=O)N/N=C/c1ccc(N(C)C)cc1	–	–	?	–	–	23µM
COc1cc(OC)cc(C(=O)NC(=S)NCCc2ccccc2)c1	?	–	?	–	–	35µM
Cc1c(C(=O)NCc2ccccn2)sc2nc(-c3ccccc3)cn12	–	9.2µM	?	–	–	?
CCOC(=O)C1=C(C)NC(=S)N(C(C)=O)C1c1ccc(OC)c(OC)c1 (stereo not given)	–	–	?	–	?	?
O=C(Nc1ccccn1)c1cc2ccccc2cc1O	?	–	?	–	?	?
COc1cc(OC)nc(C(NC(=O)C2CCN(Cc3ccc(Oc4ccccc4)cc3)CC2)c2ccccc2C)n1 (stereo not given)	·	–	16µM	–	·	?
CC(=O)c1c(C)[nH]c(C(=O)CN2CCN(S(=O)(=O)c3ccccc3)CC2)c1C	–	–	–[9.24 µM]	–	–	–
CCc1nc2ccc(C(=O)N3CCN(c4ccccc4)CC3)cn2c1N(C)CCC(C)C	·	?	?	23µM	·	6.5µM
COc1ccccc1NC(=O)Cn1cnc2c(cnn2-c2ccc(C)c(C)c2)c1=O	–	–	–	13µM	–	–
COc1ccccc1C(=O)COC(=O)c1ccccc1OCC(=O)Nc1ccc(SC(F)F)cc1	–	–	–	–	–	–
O=C(/C(=C\c1ccccc1)c1nc2ccccc2[nH]1)c1ccc(Cl)cc1	?	?	3.66µM	?	4.11µM	3.26µM
CCn1c(=O)n(CC)c2cc(NS(=O)(=O)c3ccccc3)ccc21	–	?	–	–	–	–
Cc1cccc(C)c1-n1ncc(C(=O)N2CCN(c3ccccn3)CC2)c1C1CCN(C(=O)OC(C)(C)C)CC1	·	–	·	–	·	·
COc1cc(/C=C2\CC/C(=C\c3cc(OC)c(OC)c(OC)c3)C2=O)cc(OC)c1OC	?	–	–	–	5.8µM	–
Cc1ccc(C)c(OC(=O)CSc2nnc(-c3ccc4c(c3)OCO4)o2)c1	·	–	·	–	·	·
O=C1NN(c2ccc(F)c(Cl)c2)C(=O)/C1=C\c1cccc(OC(=O)c2cccs2)c1	–	–	?	–	15µM	?
CCNc1nc(NCc2ccccc2)nc(SCC(=O)Nc2ccccc2)n1	–	?	–	2.31µM	–	–
Cc1cccc(-n2c(Cc3ccccc3)nnc2SCc2ccc([N+](=O)[O-])cc2)c1	–	?	–	7.31µM	?	–
COc1cc(C2C(C#N)=C(N)N(Nc3ccccc3)C3=C2C(=O)CC(C)(C)C3)ccc1OCc1cccc(F)c1 (stereo not given)	?	–	?	–	?	?
COc1ccc(-n2cc3ccc([N+](=O)[O-])cc3n2)cc1	–	5.8µM	–	?	?	–
COc1cc2cc(C)nc(Cc3cccc4ccccc34)c2cc1OC	–	–	?	–	13µM	?
O=C(CCSCc1ccccc1Cl)N1CCN(c2cccc(Cl)c2)CC1	–	–	–	20.6µM!	?	–
COc1ccc2[nH]cc(/C=C/C(=O)c3ccccc3)c2c1	?	–	18µM	–	?	18µM
Cc1ccc(-c2noc(C3CCN(C(=O)Nc4ccc(C#N)cc4)CC3)n2)o1	–	?	–	2.6µM	–	?
CCn1c2ccccc2c2cc(/C=N/n3c(-c4cc(C)[nH]n4)n[nH]c3=S)ccc21	–	–	–	–	8.2µM	?
SMILES	SW480 rereplic	KB-3-1 cytotox	HT1080-NT tox	KB-V1 cytotox	MCF10A rerep	HT1080 IDH1KD tx
CC12c3ccccc3C(c3ccccc31)C1C(=O)N(c3ccncc3)C(=O)C12 (stereo not given)	–	–	–	–	–	–
CCOCCC(=O)Nc1ccc2c(c1)c(=O)n(C)n2C/C=C/c1ccccc1	·	6.5µM	?	?	·	4.1µM
O=C(COC(=O)c1ccc([N+](=O)[O-])o1)Nc1cccc(S(=O)(=O)N2CCCCC2)c1	–	–	–	–	–	–
CC(C)CCCCCCCCCCCCC(=O)NCC(=O)NC1C(O)C(O)C(Nc2ncnc3nc[nH]c23)OC1C(O)CO (stereo not given)	?	0.18µM	?	0.16µM	–	0.16µM
C=CCOc1ccc(/C=N/N2C(=O)C(CC(=O)Nc3ccc(F)cc3F)SC2=NC)cc1 (stereo not given)	?	?	15µM	?	?	?
O=C(Cn1c(=O)n2nc(-c3cccc(F)c3)nc2c2ccccc21)N1CCN(c2ccc(F)cc2)CC1	·	–	·	–	·	·
COc1ccc(-c2cc(C(F)(F)F)nc(S(C)(=O)=O)n2)cc1	–	?	18µM	?	?	?
COc1ccc(-c2cn3nc(N4CCCC(C(=O)Nc5cccc(OC)c5)C4)sc3n2)cc1 (stereo not given)	·	–	·	–	·	·
CC(=O)Nc1ccc(NC(=O)C2Cc3c(-c4ccco4)ccnc3O2)cc1 (stereo not given)	·	–	–	–	·	–
O=C1C(Cl)=C(NCCN2CCCCC2)C(=O)c2ccccc21	–	?	14.6µM	?	?	23.1µM
O=C1c2cc(F)ccc2-n2c1nc1ccccc1c2=O	?	6.5µM	?	5.2µM	?	?
COC(=O)c1sc(N2C(=O)C(O)=C(C(=O)c3ccc(C)o3)C2c2cccs2)nc1C (stereo not given)	?	–	–	?	18.4µM	–
O=C(COc1ccccc1)Nc1ccccc1C(=O)OCc1cc(=O)n2nc(C3CC3)sc2n1	·	–	·	–	·	·
COC(=O)c1cc(C(=O)c2cc(F)ccc2O)cn2c(=O)c3c(C)c(C)sc3nc12	?	–	–	–	3.7µM	–
CCOC(=O)c1c(-c2ccccc2)nc2ccc(C)cn12	–	–	–	21µM	–	–
COc1ccc(CNC(=O)C(C#N)c2nc3ccccc3nc2N2CCN(C)CC2)cc1 (stereo not given)	–	–	–	–	–	–
CCC(=O)NC(c1cccc([N+](=O)[O-])c1)c1c(O)ccc2ccccc12 (stereo not given)	–	–	–	–	–	–
CN(C)c1ccc(C=Cc2ccnc3ccccc23)cc1N	·	?	23µM	–	·	?
CCOC(=O)C1=C(CSc2nc(-c3ccccc3)ccc2C#N)OC(N)=C(C#N)C1c1cccnc1 (stereo not given)	?	–	–	–	?	–
COc1ccc(S(=O)(=O)Nc2cc3c4c(oc3c3ccccc23)CCCC4=O)cc1	?	7.31µM	?	5.17µM	?	3.66µM
S=C(NCCc1ccccc1)N1CCN(C23CC4CC(CC(C4)C2)C3)CC1	?	–	–	?	5.8µM	–
CCCCc1c(-c2cccc(Cl)c2)ncn1CCc1ccccc1OC	·	?	?	10µM	·	?
Cc1cccc(C(=O)NC(=O)Nc2ccc(-c3cc(C(F)(F)F)nn3-c3ccccc3)cc2)c1	·	–	·	–	·	·
CCOC(=O)C1CCN(C(=O)c2ccc(OC3CCN(C(=O)COC)CC3)cc2)CC1	–	–	–	–	–	–
COc1ccc(OC)c(C(=O)c2ccc(C(=O)c3cc(OC)ccc3OC)cc2)c1	–	–	–	–	–	–
CN(C)CCCNC(=S)NCCNc1nc2cc3c(cc2cc1C#N)OCO3	15µM	–	–	–	21µM	–
Cc1ccc(N=Nc2ccc(O)c(/C=N\NC(=O)c3ccc(N)cc3)c2)cc1C	3.7µM	–	4µM	–	–	1.6µM
CCC(C)Sc1cccc(-c2nc3cc(C)ccn3c2NC2CCCCC2)c1 (stereo not given)	?	?	12µM	16µM!	18µM	18µM
O=C(CN1CCCCC1)Nc1ccc(NC(=O)c2ccccc2Cl)cc1Cl	–	23µM	–	4.6µM	?	–

Screening results: PubChem, National Center for Advancing Translational Sciences (NCATS)
